Measured values: PubChem BioAssay
Values joined by “and” are separate entries in the source; they are usually repeats but may differ in a detail not shown here. Equal entries are not always repeated. Active and inactive are the calls of the source. Rule as the data show it, unless noted: active = inhibition above about 80%; inactive = the rest.

Columns and labels:
[1] = growth inhibition, single agent or in combination, cell-based, chromothripsis tumors, cisplatin or BGB combos (AID 1671449); settings: LFS_MB_P medulloblastoma cells;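 also: cells exposed for 96 hours; 0% = vehicle DMSO and 100% = killing by high DMSO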
[2] = growth inhibition, single agent and combos, cell-based, chromothripsis tumors, cisplatin or BGB combos (AID 1671450); settings: HDN33 neuroblastoma cells, stronger effect = higher value;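 also: cells exposed to compound for four days; 0% = vehicle DMSO and 100% = cell killing by high DMSO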
[3] = growth inhibition, single agents and combos, ICB984, cell-based, cisplatin or BGB combos, synergistic combos for chromothripsis tumors (AID 1671451; call rule not given here;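 also: cells exposed for 96 hours before readout; 0% = vehicle DMSO and 100% = killing by high DMSO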); settings: ICB984 medulloblastoma cells, drug combinations, stronger effect = higher value
[4] = growth inhibition, single agents and combos, LFS_MB_1R, cell-based, cisplatin or BGB combos, synergistic combos for chromothripsis tumors (AID 1671452); settings: LFS_MB_1R medulloblastoma cells, stronger effect = higher value;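 also: cells exposed for 96 hours before readout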
[5] = growth inhibition, single agents and combos, HTB85, cell-based, BGB or cisplatin IC20 combos, synergistic combos for chromothripsis tumors (AID 1671453); settings: HTB85 osteosarcoma cells, drug combinations, stronger effect = higher value;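 also: cells exposed for 96 hours before readout; 0% = vehicle DMSO and 100% = high DMSO killing control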
[6] = growth inhibition, single agents and combos, CRL2098, cell-based, BGB or cisplatin IC20 combos, synergistic combos for chromothripsis tumors (AID 1671454); settings: CRL2098 osteosarcoma cells, drug combinations, stronger effect = higher value;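 also: cells exposed for 96 h before readout; 0% = vehicle DMSO and 100% = killing by high DMSO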
[7] = growth inhibition, single agents and combos, HD-MB03, cell-based, BGB or cisplatin IC20 combos, synergistic combos for chromothripsis tumors (AID 1671455; in the data active = inhibition above about 83%;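 also: 0% = vehicle DMSO and 100% = high DMSO as cytotoxic control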); settings: HD-MB03 medulloblastoma cells, stronger effect = higher value
[8] = growth inhibition, single agents and combos, UWB1.289, cell-based, BGB or cisplatin combos, synergistic combos for chromothripsis tumors (AID 1671456); settings: UWB1.289 ovarian carcinoma cells, stronger effect = higher value;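 also: cells exposed to compound for four days; 0% = vehicle DMSO and 100% = killing by high DMSO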
[9] = growth inhibition, single agents and combos, LFS_MB_2R, cell-based, cisplatin combos, synergistic combos for chromothripsis tumors (AID 1671457); settings: LFS_MB_2R medulloblastoma cells, stronger effect = higher value;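 also: cells exposed to compound for four days before readout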
[10] = growth inhibition, MDA-MB-436, cell-based, BGB or cisplatin combos, synergistic combos for chromothripsis tumors (AID 1671458; call rule not given here;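 also: cells exposed for 96 hours; 0% = vehicle DMSO and 100% = killing by high DMSO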); settings: MDA-MB-436 breast carcinoma growth inhibition, drug combinations, stronger effect = higher value
[11] = UWB1.289_BRCA1 ovarian cancer growth, cell-based, BGB or cisplatin combinations (AID 1671459); settings: UWB1.289 BRCA1 ovarian carcinoma, drug combinations, stronger effect = higher value
[12] = drug combination toxicity in non-malignant astrocytes – cell-based, BGB or cisplatin IC20 combos, cytotoxicity control for chromothriptic childhood tumor combination screen (AID 1671460); settings: Human astrocytes, viability inhibition, drug combinations, at 0.5 µM, stronger effect = higher value;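 also: cells exposed to compounds for 96 hours before viability readout; 0% = vehicle and 100% = killing control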
[13] = BT084 cell growth, single and combined drugs, ICGC_MB145, cisplatin and BGB IC40 combos (AID 1671461); settings: BT084 medulloblastoma cells, drug combinations, stronger effect = higher value;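 also: cells exposed to drugs for 96 hours; 0% = vehicle DMSO and 100% = high DMSO full killing control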
[14] = RCMB18 cell growth, single agent and combined, cisplatin and BGB IC40 combos (AID 1671462); settings: RCMB18 medulloblastoma cells, stronger effect = higher value;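 also: cells exposed to compound for four days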
[15] = CRL1545 cell growth, single agent and combined, cisplatin and BGB IC20 combos (AID 1671464); settings: CRL1545 osteosarcoma cells, stronger effect = higher value;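 also: cells exposed to compound for 96 hours before readout; 0% = vehicle DMSO and 100% = high DMSO killing control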
[16] = measured here: combination with BGB IC40, at 0.05 µM
[17] = measured here: with BGB IC20 combination, at 0.5 µM
[18] = measured here: with cisplatin IC20 combination, at 0.5 µM
[19] = measured here: combination with cisplatin, at 0.5 µM
[20] = measured here: combination with cisplatin, at 5 µM

**Q.** For `CO[C@H]1C=CO[C@@]2(C)Oc3c(C)c(O)c4c(O)c(c5c(nc6cc(C)ccn65)c4c3C2=O)NC(=O)C(C)=CC=C[C@H](C)[C@H](O)[C@@H](C)[C@@H](O)[C@@H](C)[C@H](OC(C)=O)[C@@H]1C`, which inhibition ([1]; at 0.5 µM, stronger effect = higher value) is on record?
**A.** Its inhibition is -25.7% (inactive) and 0.03% (inactive).

**Q.** And the inhibition ([1]; measured here: combination with BGB IC20, at 0.005 µM)?
**A.** Its inhibition is -21% and -12.6%.

**Q.** What about the inhibition ([1]; measured here: combination with BGB IC40, at 0.005 µM) of the same compound?
**A.** Its inhibition is -15.4% and -21%.

**Q.** And the inhibition [1, 16]?
**A.** The inhibition was -19.4% and -36.7%.

**Q.** What about the inhibition ([1]; measured here: combination with cisplatin, at 0.5 µM, stronger effect = higher value) of the same compound?
**A.** Its inhibition is -19.3% and -0.506%.

**Q.** And the inhibition ([1]; measured here: combination with cisplatin, at 5 µM, stronger effect = higher value)?
**A.** Its inhibition is -24.8% and 7.24%.

**Q.** And the inhibition ([2]; BGB combo, at 5 µM)?
**A.** The inhibition was -5.62% and -13.7%.

**Q.** What about the inhibition ([2]; at 0.5 µM) of the same compound?
**A.** Its inhibition is -1.69% (inactive) and -3.15% (inactive).

**Q.** What about the inhibition ([2]; cisplatin combo, at 5 µM) of the same compound?
**A.** The inhibition was -20.9% and -12.7%.

**Q.** And the inhibition [2, 17]?
**A.** The inhibition was 24.2% and -1.36%.

**Q.** What about the inhibition [2, 18] of the same compound?
**A.** Its inhibition is -2.79% and 1.82%.

**Q.** And the inhibition ([2]; single agent, at 5 µM)?
**A.** The inhibition was -32.3% and -1.92%.

**Q.** What about the inhibition ([3]; BGB IC20 combo, at 0.005 µM) of the same compound?
**A.** Its inhibition is 0.503% and -4.57%.

**Q.** What about the inhibition ([3]; BGB IC40 combo, at 0.005 µM) of the same compound?
**A.** Its inhibition is 18.5% and -33.7%.

**Q.** What about the inhibition ([3]; BGB IC40 combo, at 0.05 µM) of the same compound?
**A.** The inhibition was -2.72% and 6.47%.

**Q.** What about the inhibition ([3]; at 0.5 µM) of the same compound?
**A.** The inhibition was -25.8% (inactive) and -13.5% (inactive).

**Q.** What about the inhibition ([3]; cisplatin combo, at 0.05 µM) of the same compound?
**A.** The inhibition was -2.72% and 3.11%.

**Q.** What about the inhibition ([3]; cisplatin combo, at 0.5 µM) of the same compound?
**A.** Its inhibition is -37.2% and -4.35%.

**Q.** What about the inhibition ([3]; cisplatin combo, at 5 µM) of the same compound?
**A.** The inhibition was -14.1% and -11.2%.

**Q.** What about the inhibition ([3]; measured here: 5 uM single agent, at 5 µM) of the same compound?
**A.** The inhibition was -18.1% and 0.267%.

**Q.** And the inhibition ([4]; at 0.5 µM)?
**A.** Its inhibition is 17.8% (inactive) and -17.4% (inactive).

**Q.** And the inhibition [4, 16]?
**A.** Its inhibition is -4.04% and -14.4%.

**Q.** What about the inhibition [4, 19] of the same compound?
**A.** The inhibition was -10.1% and -31.8%.

**Q.** What about the inhibition [4, 20] of the same compound?
**A.** The inhibition was -6.72% and -38.3%.

**Q.** And the inhibition ([5]; at 0.5 µM)?
**A.** The inhibition was -5.41% (inactive) and -9.58% (inactive).

**Q.** What about the inhibition ([5]; measured here: with BGB IC20, at 0.5 µM) of the same compound?
**A.** The inhibition was -40.5% and -14.9%.

**Q.** What about the inhibition ([5]; measured here: with BGB IC20, at 5 µM) of the same compound?
**A.** The inhibition was -22.4% and -7.39%.

**Q.** What about the inhibition ([5]; measured here: with cisplatin IC20, at 0.5 µM) of the same compound?
**A.** Its inhibition is 16.5% and -6.9%.

**Q.** And the inhibition ([5]; measured here: with cisplatin IC20, at 5 µM)?
**A.** Its inhibition is 10.3% and 21%.

**Q.** And the inhibition ([5]; single agent, at 5 µM)?
**A.** Its inhibition is -1.97% and 12.2%.

**Q.** What about the inhibition ([6]; at 0.5 µM) of the same compound?
**A.** The inhibition was -18.8% (inactive) and -34.3% (inactive).

**Q.** And the inhibition ([6]; measured here: combination with BGB at IC20, at 0.5 µM)?
**A.** Its inhibition is -28.7% and -29%.

**Q.** And the inhibition ([6]; measured here: combination with cisplatin at IC20, at 0.5 µM)?
**A.** The inhibition was -10.1% and -43.6%.

**Q.** And the inhibition ([7]; at 0.5 µM)?
**A.** The inhibition was -6.38% (inactive) and 5.86% (inactive).

**Q.** What about the inhibition ([7]; measured here: combo with BGB at IC20, at 0.5 µM) of the same compound?
**A.** The inhibition was -2.33% and 1.22%.

**Q.** And the inhibition ([7]; measured here: combo with cisplatin at IC20, at 0.5 µM)?
**A.** The inhibition was -9.26% and 19.1%.

**Q.** And the inhibition ([8]; at 0.5 µM)?
**A.** The inhibition was 4.48% (inactive) and 6.54% (inactive).

**Q.** What about the inhibition ([8]; measured here: inhibition with BGB combination, at 0.05 µM) of the same compound?
**A.** Its inhibition is -18.6% and -11.7%.

**Q.** And the inhibition ([8]; measured here: inhibition with cisplatin combination, at 0.05 µM)?
**A.** The inhibition was -10.6% and 10.3%.

**Q.** What about the inhibition ([9]; at 0.5 µM) of the same compound?
**A.** The inhibition was -17.5% (inactive) and -15.1% (inactive).

**Q.** And the inhibition [9, 19]?
**A.** Its inhibition is -7.91% and -17.1%.

**Q.** What about the inhibition [9, 20] of the same compound?
**A.** Its inhibition is -18% and -13.3%.

**Q.** And the inhibition ([10]; at 0.5 µM)?
**A.** Its inhibition is -11.8% (inactive) and -3.37% (inactive).

**Q.** And the inhibition ([10]; measured here: BGB combination, at 0.5 µM)?
**A.** Its inhibition is -0.535% and -8.79%.

**Q.** What about the inhibition ([10]; measured here: BGB combination, at 5 µM) of the same compound?
**A.** Its inhibition is -3.41% and -15.2%.

**Q.** What about the inhibition ([10]; measured here: cisplatin combination, at 0.5 µM) of the same compound?
**A.** Its inhibition is -30.7% and -0.606%.

**Q.** What about the inhibition ([10]; measured here: cisplatin combination, at 5 µM) of the same compound?
**A.** Its inhibition is -23.7% and -8.55%.

**Q.** What about the inhibition ([11]; BGB combination, concentration series, at 5 µM) of the same compound?
**A.** The inhibition was 3.57% and 12%.

**Q.** And the inhibition ([11]; at 0.5 µM)?
**A.** Its inhibition is 6.89% (inactive) and 6.14% (inactive).

**Q.** What about the inhibition ([11]; cisplatin combination, concentration series, at 5 µM) of the same compound?
**A.** The inhibition was 5.53% and -6.86%.

**Q.** And the inhibition [12]?
**A.** Its inhibition is -8.79% (inactive) and -10.8% (inactive).

**Q.** And the inhibition ([12]; measured here: combo with BGB IC20)?
**A.** The inhibition was -1.97% and -5.46%.

**Q.** And the inhibition ([12]; measured here: combo with cisplatin IC20)?
**A.** The inhibition was -27% and -10.4%.

**Q.** What about the inhibition ([13]; at 0.5 µM) of the same compound?
**A.** The inhibition was -17.7% (inactive) and -11.5% (inactive).

**Q.** What about the inhibition ([13]; cisplatin combination, at 0.5 µM) of the same compound?
**A.** Its inhibition is -34% and -17.3%.

**Q.** What about the inhibition ([13]; cisplatin combination, at 5 µM) of the same compound?
**A.** The inhibition was -37% and 5.08%.

**Q.** What about the inhibition ([13]; measured here: BGB IC40 combination 0.05 uM, at 0.05 µM) of the same compound?
**A.** Its inhibition is -7.06% and 28.8%.

**Q.** And the inhibition ([13]; single agent, at 5 µM)?
**A.** The inhibition was -13.3% and -9.78%.

**Q.** And the inhibition ([14]; at 0.5 µM)?
**A.** The inhibition was -1.81% (inactive) and -2.64% (inactive).

**Q.** And the inhibition ([14]; cisplatin combo, at 5 µM)?
**A.** The inhibition was -11.2% and 11.2%.

**Q.** What about the inhibition ([14]; measured here: BGB IC40 combination, at 0.05 µM) of the same compound?
**A.** Its inhibition is 12.8% and 1.86%.

**Q.** And the inhibition [14, 19]?
**A.** The inhibition was -36.9% and 15.4%.

**Q.** And the inhibition ([14]; single agent, at 5 µM)?
**A.** Its inhibition is -12% and -2.61%.

**Q.** And the inhibition ([15]; at 0.5 µM)?
**A.** The inhibition was 8.59% (inactive) and -15.2% (inactive).

**Q.** And the inhibition [15, 17]?
**A.** Its inhibition is -1.52% and -4.42%.

**Q.** What about the inhibition [15, 18] of the same compound?
**A.** The inhibition was 13.6% and -22.6%.

**Q.** And the inhibition ([15]; single agent, at 0.05 µM)?
**A.** The inhibition was 15.1% and 18%.

**Q.** And the inhibition ([15]; single agent, at 5 µM)?
**A.** Its inhibition is -31.6% and 28.6%.
